Compound activity as filed in PubChem.
This is a sample that favours compounds with a hit; in the whole collection about 3.4% have one here.
GPR151 ag = activators of human GPR151; activation, % at 11.2 µM; 1% of 650,000 active; Q8TDV0; AID 1508602; PathHunter beta-arrestin GPR151 cells, luminescence; in the data active = activation above about 4.9%;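 also: 0% = median of compound wells and 100% = cells with positive control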
Target sequence (Q8TDV0 whole entry, looked up): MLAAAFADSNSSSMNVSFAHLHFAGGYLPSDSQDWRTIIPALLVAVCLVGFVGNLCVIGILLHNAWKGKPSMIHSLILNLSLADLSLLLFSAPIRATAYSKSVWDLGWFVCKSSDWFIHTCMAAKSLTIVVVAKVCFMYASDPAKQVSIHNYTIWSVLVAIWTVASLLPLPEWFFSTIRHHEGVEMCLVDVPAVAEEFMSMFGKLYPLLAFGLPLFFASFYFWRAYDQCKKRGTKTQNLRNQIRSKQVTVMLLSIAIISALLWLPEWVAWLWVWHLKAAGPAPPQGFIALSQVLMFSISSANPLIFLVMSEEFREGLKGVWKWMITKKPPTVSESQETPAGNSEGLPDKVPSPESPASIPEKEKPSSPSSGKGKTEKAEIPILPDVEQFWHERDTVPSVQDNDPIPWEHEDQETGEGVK
FBW7 act = human FBW7 E3 ligase activation, primary screen; Q969H0; normalized activity (activation), % at 26.1 µM; AlphaScreen FBW7–phospho-cyclin E peptide binding, activator screen; 0.13% of 650,000 active; in the data active = normalized activity above about 1.9%;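 also: purified mutant Fbw7 with reduced substrate affinity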
MITF inh = human MITF inhibition, primary screen; AlphaScreen MITF homodimerization, bead proximity signal; inhibition, % at 2.6 µM; 0.91% of 650,000 active; AID 1259374; in the data active = inhibition above about 50%;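 also: 0% = vehicle wells with protein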
TEAD-YAP inh = TEAD-YAP interaction inhibition; HEK-TIYL cells, TEAD-Gal4/YAP UAS-luciferase luminescence; inhibition, % at 9.12 µM; 1.4% of 640,000 active; AID 1259422; in the data active = inhibition above about 32%;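 also: 0% = median of test compound wells and 100% = reference inhibitor wells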
An asterisk follows results filed as active; ! = not active in a repeat.

SMILES | GPR151 ag | FBW7 act | MITF inh | TEAD-YAP inh
CCOC(=O)C1(Nc2ccccc2)Sc2cc(C)ccc2NC1=O (configuration not stated) | 1.6 | 0.0 | 20.0 | 62.9*
CN1C(=O)/C(=C/c2ccc(SCc3ccco3)o2)SC1=S | 0.2 | -0.9 | 56.9* | -17.6
O=C(Nc1ccc2c(c1)OCO2)c1ccccc1SCC(=O)N1CCc2ccccc21 | -1.1 | -0.1 | -10.0 | 36.2*
COc1ccc(CC2(CO)CCN(S(=O)(=O)c3cc(C)cs3)CC2)cc1 | -0.2 | -0.1 | -13.5 | 3.3
Cc1cc(Sc2nc3c(C)cccn3c(=O)c2C=O)ncn1 | 0.2 | 1.9* | -0.7 | -2.1
CC(=O)OC(OC(C)=O)C12C=CC(O1)C1C(=O)NC(=O)C12 (configuration not stated) | 0.3 | 0.2 | -3.0 | 1.7
CC(C)C[C@H]1NC(=O)[C@@H]2C[C@H](NC(=O)c3cccc(F)c3F)CN2C1=O | -0.5 | -0.1 | -1.8 | -10.0
O=C(NCCO)c1cccc(-c2cnc3c(Nc4cccc(C(F)(F)F)c4)nccn23)c1 | -0.9 | 0.0 | -9.8 | -5.1
Cc1ccc(-c2cn3c(n2)sc2cc(C(=O)N4CCC(C(N)=O)CC4)ccc23)cc1 | -0.2 | 0.7 | 5.9 | -39.4
CN1CCN(Cc2cc([N+](=O)[O-])c3cccnc3c2O)CC1 | 0.3 | -0.1 | 76.0* | 7.5
COc1ccc(NC(=O)NCc2ccncc2)cc1 | 2.5 | -0.1 | -4.4 | -4.2
CC(=O)N(C1=C(Cl)C(=O)c2ccccc2C1=O)c1ccc(Br)cc1 | 0.1 | -0.1 | 17.8 | 11.3
Cc1ccc(-c2cnc3c(Nc4ccc(O)cc4)nccn23)cc1 | -0.2 | 0.1 | 14.2 | 8.7
Cc1cc(C)c(NC(=O)CC2Sc3ccccc3NC2=O)c(Cl)c1 (configuration not stated) | 0.6 | 0.2 | 8.5 | 37.1*
Cc1ccc(-c2nc3cc(NC(=O)c4cc(Cl)ccc4Cl)ccc3o2)cc1Br | 0.1 | -0.1 | -4.1 | -12.7
CN(C)c1ccc(C(=O)OCC(=O)c2cccc([N+](=O)[O-])c2)cc1 | 0.5 | -0.2 | 7.8 | -6.1
O=C(N/N=C\c1ccccc1O)c1n[nH]c([N+](=O)[O-])n1 | -0.3 | -0.3 | 36.7 | -4.7
Cc1ccc2cc(C(c3nnnn3C(C)C)N3CCN(C)CC3)c(=O)[nH]c2c1C (configuration not stated) | -0.8 | -0.1 | -0.2 | 7.2
CCCC(=O)NC(c1ccc(OC)c(OC)c1)c1cc([N+](=O)[O-])c2cccnc2c1O (configuration not stated) | 0.4 | -0.2 | 45.2 | 16.6
CC1=NN(c2ccccc2)C(=O)/C1=C/c1cccn1-c1ccccc1 | -0.7 | -1.3 | 64.2* | -43.8
O=C(N/N=C/c1ccccc1O)c1cccc(Br)c1 | -0.3 | 0.0 | 9.2 | -13.0
O=Cc1ccc(OCc2ccc3c(c2)OCO3)c(Cl)c1 | -8.3 | 0.2 | 4.5 | 71.9*
COc1ccc(-c2cc(N3CCCN(C)CC3)ncn2)cc1 | -0.6 | 0.1 | 10.1 | -14.0
COC(=O)Nc1nc2ccc(C(=O)c3cccs3)cc2[nH]1 | -0.9 | 0.0 | 7.3 | 56.2*
COC(=O)C1C(=O)NC(SC)=C(C#N)C1c1ccccc1Cl (configuration not stated) | 0.6 | -0.1 | -2.1 | 1.1
SMILES | GPR151 ag | FBW7 act | MITF inh | TEAD-YAP inh
CCOC(=O)c1ccc(NC(=O)c2cccc(Oc3ccccc3)c2)cc1 | 1.4 | 0.1 | -6.6 | 47.9*
CCn1ncc(C2=NOC(C(=O)NCc3ccco3)C2)c1C (configuration not stated) | -0.5 | 0.1 | -19.9 | 44.8*
COC(=O)c1ccccc1NC(=O)CN1C(=O)C(C)N(c2ccc(C)cc2)C1=O (configuration not stated) | -1.5 | -0.1 | 3.5 | 44.7*
CC(C)(C)C(=O)NC(=S)N1CCOCC1 | 0.8 | 0.0 | -7.9 | -2.9
Cc1ccc(NC(=O)COC(=O)c2nn(-c3ccccc3[N+](=O)[O-])c(C)cc2=O)cc1C | 2.2 | -0.1 | 4.9 | 2.8
COc1cccc(CSc2nncn3c2cc2occc23)c1 | -0.7 | 0.4 | 13.6 | -2.0
O=C(Nc1nc2ccc([N+](=O)[O-])cc2s1)c1ccccc1Cl | 0.8 | 1.4 | 9.7 | -1.0
CC(C)n1cnc2c(Nc3ccc(N4CCOCC4)cc3)nc(Nc3cnccn3)nc21 | 0.8 | -0.1 | 0.6 | 32.3*
COCCNCCCCOc1c(C)cccc1C(C)(C)C | -0.2 | 0.0 | 26.4 | -5.6
COc1cc(/C=C2/N=C(c3cccc(Br)c3)OC2=O)cc(OC)c1OC | 0.7 | 0.0 | 11.4 | 9.6
CCOc1cccc(C(=O)Nc2ccc3ccccc3c2)c1 | -3.6 | 0.0 | 9.6 | 58.1*
Cc1ccc(NC(=O)CSc2nc(N)cc(N)n2)c(Cl)c1 | -0.5 | -0.1 | -6.5 | -16.5
c1cncc(Nc2nc(NCCN3CCOCC3)c3ncn(-c4ccsc4)c3n2)c1 | 1.1 | -0.1 | -2.6 | 50.9*
COc1ccc(C2C=C(c3ccc(C)cc3)Nc3ncnn32)c(OC)c1OC (configuration not stated) | -0.1 | 0.1 | 15.1 | 47.0*
CCOc1cc(C2Nc3ccc(C(=O)c4ccccc4)cc3NC3=C2C(=O)CCC3)ccc1O (configuration not stated) | 0.9 | -0.2 | 3.1 | 64.4*
CC(=O)Nc1ccc2oc(-c3cccc(C)c3)nc2c1 | -8.1 | -0.1 | -11.5 | 62.4*
COc1ccc2oc(-c3ccccc3Cl)cc(=O)c2c1 | -4.9 | 2.6* | 5.8 | 48.5*
CCCC1CCC(c2ccc(C(=O)Nc3cc(C)on3)cc2)CC1 (configuration not stated) | 0.1 | 0.0 | -28.6 | -7.8
COc1ccc(/C=C2/SC(=N)N(c3cc(C)ccc3C)C2=O)cc1 | 1.6 | 0.1 | 8.5 | 38.2*
CCOC(=O)C1=C(CN2CCC(N3CCCCC3)CC2)NC(=O)NC1c1cccs1 (configuration not stated) | -0.2 | 0.0 | 5.1 | -5.5
CCOC(=O)C1(Cc2ccccc2)NC(c2cccs2)C2C(=O)N(CC)C(=O)C21 (configuration not stated) | 0.1 | -0.1 | 13.6 | -0.5
O=C1CCCN1CCn1cnc2c(NCc3nc4ccccc4[nH]3)nc(Nc3ccc4ncccc4c3)nc21 | -1.7 | -0.2 | 6.0 | 59.3*
O=C1C(=O)N(CCO)C(c2ccc(F)cc2)/C1=C(/O)c1ccccc1 (configuration not stated) | 1.6 | 0.1 | 4.4 | 5.3
CCOc1cc(N2CCOCC2)c(OCC)cc1NS(=O)(=O)c1ccc(F)c(F)c1 | -1.7 | -0.1 | -7.7 | 34.5*
O=C(c1ccccc1)N1CCN(C(=O)c2cccnc2)CC1 | 1.4 | 0.2 | 7.7 | 14.0
SMILES | GPR151 ag | FBW7 act | MITF inh | TEAD-YAP inh
COC(=O)C1=C(N)n2c(s/c(=C/c3ccco3)c2=O)=C(C(=O)OC)C1c1ccco1 (configuration not stated) | 0.5 | 0.4 | 18.5 | 49.1*
CC(=O)c1cccc(-c2cc(Nc3ccc(N4CCOCC4)cc3)nc(N)n2)c1 | -3.4 | 0.0 | 0.0 | 46.5*
CCOC(=O)N1CCN(C(=O)NC2(C(F)(F)F)Oc3ccccc3O2)CC1 | 2.4 | 0.0 | -4.7 | -11.2
Cc1nc(C)c(C(=O)N2CCN(Cc3csc(-c4ccccc4)n3)CC2)s1 | 0.9 | -0.1 | 0.9 | 39.8*
COc1ccccc1-n1nnc(C(=O)NCc2ccco2)c1N | -1.0 | 0.6 | 14.8 | -5.4
Nc1ccc2nc(NC(=O)c3ccc(Cl)cc3Cl)sc2c1 | -6.5 | -0.1 | 1.0 | 69.6*
COc1ccc(Nc2cc(C)c3c(O)cccc3n2)cc1 | -0.5 | -0.2 | 11.6 | 38.3*
COc1cc([N+](=O)[O-])cc(/C=N/NC(=O)c2cc(C)[nH]n2)c1O | -0.9 | -0.8 | 59.0* | -4.9
COc1cc(C2C(C#N)=C(N)Oc3c2ccc2ccccc32)cc(Br)c1O (configuration not stated) | -1.3 | 0.0 | 10.2 | 63.8*
COc1ccc(OCCSc2nnc(-c3ccco3)n2C)cc1 | 0.6 | 0.6 | 7.7 | -3.9
c1ccc(CN2CCC(Nc3nccc(NC4CC4)n3)CC2)cc1 | -0.9 | 0.4 | 8.3 | 1.1
